The results in this text go back to ChEMBL document CHEMBL1157539, “Thousands of chemical starting points for antimalarial lead identification” (Nature, 2010).

Molecules are shown by their SMILES.

In one experiment the test system is Plasmodium falciparum. In words: GSK_TCMDC: Inhibition of Plasmodium falciparum 3D7 in whole red blood cells, using parasite LDH activity as an index of growth. Test compounds present at 2uM. Type of experiment: functional.
For the compound `COc1ccc2[nH]ccc(=NN=Cc3ccc(N(C)C)cc3)c2c1`, the Inhibition is 100%.
Still for that read-out and setting: as for `CCCc1cc(N2CCC(N3CCCC3)CC2)nc(Nc2ccc(OC)cc2)n1`, the figure is 94%; as for `Cc1cccc2nc(-c3cccc(-c4ccc(NC(=O)CN5CCOCC5)cc4)c3)[nH]c12`, 94%.
For the compound `CCc1cc2c(N)nc(N)nc2nc1-c1ccccc1`, the Inhibition is on record as 91%.
Same read-out and setting: for `Cl.N=C(NCCc1ccc(Cl)c(Cl)c1)c1ccc2ccccc2c1` the value was 100%; for `CC(C)(C)C(=O)Nc1ccc(N2CCN(C(c3ccccc3)c3ccccc3)CC2)c(Cl)c1`, 92%.
In turn, `COc1cc2nc(N3CCN(c4cc(C)ccc4C)CC3)nc(N)c2cc1OC.Cl` came in with an Inhibition of 98%.
The same measure, in the same setting: for `CCOC(=O)c1c[nH]c2c(ccc3ccccc32)c1=O` the value was 96%; for `O=C(Nc1cccnc1)c1cc(-c2cccnc2)nc2ccc(Br)cc12`, 99%; for `CCNc1cc(C(=O)N[C@@H](Cc2ccccc2)[C@H](O)CN[C@@H]2CCc3ccccc32)cc(N2CCCC2=O)c1`, 92%.
Compound `O=C(CCc1nc2c(cnn2-c2ccccc2)c(=O)[nH]1)NC1CCSc2ccccc21` (stereo not given) returned an Inhibition of 95%.
`Nc1nccc2ccc(-c3ccc4ncccc4c3)cc12.O=C(O)C(F)(F)F` displayed an Inhibition of 100%.
The same measure, in the same setting: as for `Cc1cc(-c2ccnc(Nc3cccc(C#N)c3)n2)cc(C)c1O`, the figure is 88%; as for `COC(=O)Cc1ccc(N)c2ccccc12.Cl`, 98%.
Same read-out and setting: as for `OC(CNCCc1ccccc1)Cn1c2ccc(Cl)cc2c2cc(Cl)ccc21` (stereo not given), the figure is 98%.
Same read-out and setting: as for `O=C(c1cc(-c2ccco2)n[nH]1)N1CCN(S(=O)(=O)c2ccc(Cl)cc2)CC1`, the figure is 96%.
For `Cc1ccc(S(=O)(=O)O)cc1.N=C(N)NCCCC(=O)NCC(N)=O`, the Inhibition is listed as 100%.
Still for that read-out and setting: as for `COc1ccc(C=Cc2ccc(-c3c(C)[nH]c(C)c(Cl)c3=O)cc2)cc1OC`, the figure is 97%; as for `O=C(Nc1cccc(CN2CCCN(Cc3cccc(F)c3)CC2)c1)c1ccc(Cl)c(Cl)c1.O=C(O)C(F)(F)F`, 85%.
For `Cl.N=C(N)Nc1ccc(NC(=O)Nc2ccc(NC(=N)N)cc2)cc1`, the Inhibition turned out to be 85%.
In turn, `CCC(CC)N1C(=O)C(c2ccccc2)(c2ccccc2)N=C1N.O=CO` showed an Inhibition of 96%.
On the same count and under the same terms, for `COc1cc2c(cc1OCCN1CCC(N3CCCC3)CC1)N(C(=O)/C=C/c1ccccc1Cl)CC2.Cl` the value was 100%.
For `CN1CCN(CCCN(Cc2cccc(-c3ccc(CNCc4ccc5c(c4)OCO5)cc3)c2)C(=O)Nc2ccccc2)CC1.O=C(O)C(F)(F)F`, the Inhibition is recorded as 98%.
In the case of `CCCCCC(C)N/C(=N/c1ccccc1Br)Nc1ccc([N+](=O)[O-])cc1O` (stereo not given), the Inhibition worked out at 99%.
Consider `Cc1cc(N2CCCC2)nc(Nc2ccc(NC(=O)c3ccc4c(c3)OCO4)cc2)n1`, for which the Inhibition came to 100%.
In turn, `Cc1ccc2[nH]c(-c3ccccc3Nc3ccnc4cc(-c5nccs5)ccc34)nc2c1.Cl` yielded an Inhibition of 100%.
On the same count and under the same terms, as for `Cc1ccc(C(NC(=O)Cc2ccccc2)c2ccc3cccnc3c2O)cc1` (stereo not given), the figure is 94%; as for `COc1ccc2ccc(F)c(CC(=O)N3CCOC(CNCc4cccc(-c5ccc(F)cc5)n4)C3)c2n1` (stereo not given), 92%; as for `COc1cc(Cc2c(C)nc3nc(N)nc(N)c3c2C)c(Br)c(OC)c1OC.Cl`, 93%.
Still for that read-out and setting: as for `COc1ccc(C2SCC(=O)N2CCc2ccc(OC)c(OC)c2)cc1` (stereo not given), the figure is 96%; as for `OC(CN1CCN(Cc2ccccc2)CC1)Cn1c(-c2ccccc2)c(-c2ccccc2)c2ccccc21` (stereo not given), 98%.
Same read-out and setting: as for `CNCCNCc1ccc(-c2ccc(-c3nc4cccc(C)c4[nH]3)cc2)cc1.O=C(O)C(F)(F)F`, the figure is 96%; as for `COc1ccccc1NS(=O)(=O)c1cc(C(=O)Nc2ccc(N3CCOCC3)c(S(=O)(=O)Nc3ccccc3Cl)c2)ccc1Cl`, 97%; as for `CC(C)C[C@H]1C(=O)N[C@H](C2Cc3ccccc3C2)C(=O)N1[C@@H](C(=O)Nc1ccccc1OCc1ccccc1)c1ccc(F)cc1F`, 90%.
On to `Cc1ccc(Nc2nc(N/N=C/c3cccc(O)c3)nc(Nc3ccc([N+](=O)[O-])cc3)n2)cc1C`, for which the Inhibition turned out to be 100%.
Same read-out and setting: for `Cl.c1ccc2cc(CNCCCN3CCN(CCCNCc4ccc5ccccc5c4)CC3)ccc2c1` the value was 100%; for `N=C(N)Nc1nc(-c2cccc(NC(=O)NCc3cccc4ccccc34)c2)cs1`, 100%; for `COc1ccc(-c2cncc3ccc(C(=O)NCc4ccncc4)nc23)cc1`, 100%.
Same read-out and setting: for `O=C(O)C(F)(F)F.Oc1ccc(CC2CCCN(c3nc(NCCCOc4ccccc4-c4ccccc4)nc(N4CCNCC4)n3)C2)cc1` (stereo not given) the value was 95%.
Still for that read-out and setting: for `Cc1cc(N)c2cc(NC(=O)CCC(=O)Nc3ccc4nc(C)cc(N)c4c3)ccc2n1` the value was 85%.

For another experiment, the system named is Plasmodium falciparum. Description: GSK_TCMDC: Inhibition of Plasmodium falciparum Dd2 in whole red blood cells, using parasite LDH activity as an index of growth. Test compounds present at 2uM. Type of experiment: functional.
`COc1ccc2[nH]ccc(=NN=Cc3ccc(N(C)C)cc3)c2c1` had an Inhibition of 95%.
In turn, `CCCc1cc(N2CCC(N3CCCC3)CC2)nc(Nc2ccc(OC)cc2)n1` returned an Inhibition of 14%.
On to `Cc1cccc2nc(-c3cccc(-c4ccc(NC(=O)CN5CCOCC5)cc4)c3)[nH]c12`, for which the Inhibition is 12%.
Same read-out and setting: for `CCc1cc2c(N)nc(N)nc2nc1-c1ccccc1` the value was 0%; for `Cl.N=C(NCCc1ccc(Cl)c(Cl)c1)c1ccc2ccccc2c1`, 29%; for `CC(C)(C)C(=O)Nc1ccc(N2CCN(C(c3ccccc3)c3ccccc3)CC2)c(Cl)c1`, 94%.
On the same count and under the same terms, for `COc1cc2nc(N3CCN(c4cc(C)ccc4C)CC3)nc(N)c2cc1OC.Cl` the value was 12%; for `CCOC(=O)c1c[nH]c2c(ccc3ccccc32)c1=O`, 96%.
The same measure, in the same setting: as for `O=C(Nc1cccnc1)c1cc(-c2cccnc2)nc2ccc(Br)cc12`, the figure is 60%; as for `CCNc1cc(C(=O)N[C@@H](Cc2ccccc2)[C@H](O)CN[C@@H]2CCc3ccccc32)cc(N2CCCC2=O)c1`, 93%.
For `O=C(CCc1nc2c(cnn2-c2ccccc2)c(=O)[nH]1)NC1CCSc2ccccc21` (stereo not given), the Inhibition is recorded as 52%.
Still for that read-out and setting: as for `Nc1nccc2ccc(-c3ccc4ncccc4c3)cc12.O=C(O)C(F)(F)F`, the figure is 100%.
The same measure, in the same setting: for `Cc1cc(-c2ccnc(Nc3cccc(C#N)c3)n2)cc(C)c1O` the value was 54%; for `COC(=O)Cc1ccc(N)c2ccccc12.Cl`, 0%; for `OC(CNCCc1ccccc1)Cn1c2ccc(Cl)cc2c2cc(Cl)ccc21` (stereo not given), 96%.
In turn, `O=C(c1cc(-c2ccco2)n[nH]1)N1CCN(S(=O)(=O)c2ccc(Cl)cc2)CC1` displayed an Inhibition of 95%.
In turn, `Cc1ccc(S(=O)(=O)O)cc1.N=C(N)NCCCC(=O)NCC(N)=O` yielded an Inhibition of 0%.
On the same count and under the same terms, for `COc1ccc(C=Cc2ccc(-c3c(C)[nH]c(C)c(Cl)c3=O)cc2)cc1OC` the value was 96%; for `O=C(Nc1cccc(CN2CCCN(Cc3cccc(F)c3)CC2)c1)c1ccc(Cl)c(Cl)c1.O=C(O)C(F)(F)F`, 6%.
Still for that read-out and setting: as for `Cl.N=C(N)Nc1ccc(NC(=O)Nc2ccc(NC(=N)N)cc2)cc1`, the figure is 74%; as for `CCC(CC)N1C(=O)C(c2ccccc2)(c2ccccc2)N=C1N.O=CO`, 61%.
Still for that read-out and setting: for `COc1cc2c(cc1OCCN1CCC(N3CCCC3)CC1)N(C(=O)/C=C/c1ccccc1Cl)CC2.Cl` the value was 68%; for `CN1CCN(CCCN(Cc2cccc(-c3ccc(CNCc4ccc5c(c4)OCO5)cc3)c2)C(=O)Nc2ccccc2)CC1.O=C(O)C(F)(F)F`, 69%.
`CCCCCC(C)N/C(=N/c1ccccc1Br)Nc1ccc([N+](=O)[O-])cc1O` (stereo not given) had an Inhibition of 98%.
The same measure, in the same setting: for `Cc1cc(N2CCCC2)nc(Nc2ccc(NC(=O)c3ccc4c(c3)OCO4)cc2)n1` the value was 67%; for `Cc1ccc2[nH]c(-c3ccccc3Nc3ccnc4cc(-c5nccs5)ccc34)nc2c1.Cl`, 100%.
Same read-out and setting: for `Cc1ccc(C(NC(=O)Cc2ccccc2)c2ccc3cccnc3c2O)cc1` (stereo not given) the value was 77%; for `COc1ccc2ccc(F)c(CC(=O)N3CCOC(CNCc4cccc(-c5ccc(F)cc5)n4)C3)c2n1` (stereo not given), 1%.
Take `COc1cc(Cc2c(C)nc3nc(N)nc(N)c3c2C)c(Br)c(OC)c1OC.Cl`: the Inhibition came out at 0%.
On the same count and under the same terms, as for `COc1ccc(C2SCC(=O)N2CCc2ccc(OC)c(OC)c2)cc1` (stereo not given), the figure is 2%; as for `OC(CN1CCN(Cc2ccccc2)CC1)Cn1c(-c2ccccc2)c(-c2ccccc2)c2ccccc21` (stereo not given), 97%; as for `CNCCNCc1ccc(-c2ccc(-c3nc4cccc(C)c4[nH]3)cc2)cc1.O=C(O)C(F)(F)F`, 79%.
For the compound `COc1ccccc1NS(=O)(=O)c1cc(C(=O)Nc2ccc(N3CCOCC3)c(S(=O)(=O)Nc3ccccc3Cl)c2)ccc1Cl`, the Inhibition was determined as 25%.
The compound `CC(C)C[C@H]1C(=O)N[C@H](C2Cc3ccccc3C2)C(=O)N1[C@@H](C(=O)Nc1ccccc1OCc1ccccc1)c1ccc(F)cc1F` displayed an Inhibition of 67%.
On the same count and under the same terms, for `Cc1ccc(Nc2nc(N/N=C/c3cccc(O)c3)nc(Nc3ccc([N+](=O)[O-])cc3)n2)cc1C` the value was 69%; for `Cl.c1ccc2cc(CNCCCN3CCN(CCCNCc4ccc5ccccc5c4)CC3)ccc2c1`, 65%.
`N=C(N)Nc1nc(-c2cccc(NC(=O)NCc3cccc4ccccc34)c2)cs1` yielded an Inhibition of 32%.
On the same count and under the same terms, as for `COc1ccc(-c2cncc3ccc(C(=O)NCc4ccncc4)nc23)cc1`, the figure is 98%; as for `O=C(O)C(F)(F)F.Oc1ccc(CC2CCCN(c3nc(NCCCOc4ccccc4-c4ccccc4)nc(N4CCNCC4)n3)C2)cc1` (stereo not given), 77%; as for `Cc1cc(N)c2cc(NC(=O)CCC(=O)Nc3ccc4nc(C)cc(N)c4c3)ccc2n1`, 77%.
